Test results published in PubChem BioAssay AID1159580 (chemical genetic matrix, 2015).
Where “and” joins values, the source holds several entries; their conditions need not be identical. Equal values may be shown once. In all, about 5,500 compounds went through this assay and about 2,000 (36%) were called active. Another 18% or so got no clear call; they are omitted. Cut-off read from the data, not from the text of the source: active = normalized growth mostly below about 0.91 (no sharp cut-off); inconclusive = no clear call, values can overlap the other calls; inactive = mostly above about 0.92. The list shows a part of the results.

Assay: chemical genetic growth profiling, strain panel (AID 1159580);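 note: tested at 20 µM; growth read once vehicle control cultures reached saturation at 30 °C; 1 = growth at the plate median or of vehicle wells; lower values mean less growth of the strain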
Settings: S. cerevisiae deletion strains, growth OD

Measured: normalized growth

CCC(=O)c1c(O)cc(O)cc1O
inactive: locus YAL013W, strain DEP1, active compounds read low 1.01 | locus YAL021C, strain ccr4, active compounds read low 0.953 | locus YAL026C, strain drs2, active compounds read low 0.975 | locus YAL030W, strain snc1, active compounds read low 0.983 | locus YBL061C, strain skt5, active compounds read low 0.98 | locus YBR009C, strain hhf1, active compounds read low 1.03 | locus YBR021W, strain FUR4, active compounds read low 1.03 | locus YBR023C, strain chs3, active compounds read low 0.994 | locus YBR171W, strain sec66, active compounds read low 0.979 | locus YBR229C, strain ROT2, active compounds read low 0.994 | locus YBR231C, strain swc5, active compounds read low 0.987 | locus YBR279W, strain paf1, active compounds read low 0.992 | locus YCL011C, strain gbp2, active compounds read low 0.989 | locus YCL016C, strain dcc1, active compounds read low 0.974 | locus YCL029C, strain bik1, active compounds read low 0.982 | locus YCL069W, strain vba3, active compounds read low 0.992 | locus YCR088W, strain abp1, active compounds read low 0.991 | locus YDL005C, strain med2, active compounds read low 0.977 | locus YDL035C, strain GPR1, active compounds read low 1.01 | locus YDL040C, strain nat1, active compounds read low 0.99 | locus YDL074C, strain BRE1, active compounds read low 1 | locus YDL101C, strain DUN1, active compounds read low 1.01 | locus YDL134C, strain PPH21, active compounds read low 1.01 | locus YDL185W, strain tfp1, active compounds read low 0.972 | locus YDL192W, strain arf1, active compounds read low 0.981 | locus YDR001C, strain nth1, active compounds read low 0.987 | locus YDR069C, strain doa4, active compounds read low 0.983 | locus YDR101C, strain arx1, active compounds read low 0.975 | locus YDR137W, strain rgp1, active compounds read low 0.968 | locus YDR150W, strain NUM1, active compounds read low 1 | locus YDR159W, strain sac3, active compounds read low 0.995 | locus YDR162C, strain NBP2, active compounds read low 1 | locus YDR195W, strain ref2 0.955 | locus YDR297W, strain sur2, active compounds read low 0.982 | locus YDR318W, strain mcm21, active compounds read low 0.977 | locus YDR334W, strain swr1, active compounds read low 0.979 | locus YDR335W, strain msn5, active compounds read low 0.986 | locus YDR388W, active compounds read low 0.981 | locus YDR392W, strain spt3, active compounds read low 0.968 | locus YDR502C, strain sam2, active compounds read low 0.979 | locus YEL003W, strain gim4, active compounds read low 0.99 | locus YEL037C, strain rad23, active compounds read low 0.982 | locus YEL061C, strain CIN8 (second series), active compounds read low 0.992 | locus YEL061C, strain CIN8, active compounds read low 1 | locus YER015W, strain faa2, active compounds read low 0.991 | locus YER016W, strain bim1, active compounds read low 0.968 | locus YER110C, active compounds read low 0.979 | locus YER111C, strain swi4, active compounds read low 1 | locus YER155C, strain BEM2 (second series), active compounds read low 0.983 | locus YER155C, strain BEM2, active compounds read low 0.989 | locus YER167W, strain BCK2, active compounds read low 1.01 | locus YFR010W, strain ubp6, active compounds read low 0.998 | locus YGL078C, strain dbp3, active compounds read low 0.975 | locus YGL086W, strain mad1, active compounds read low 0.995 | locus YGL167C, strain pmr1, active compounds read low 0.974 | locus YGL173C, strain kem1, active compounds read low 1.01 | locus YGL227W, strain vid30, active compounds read low 0.993 | locus YGL240W, strain doc1, active compounds read low 1 | locus YGL248W, strain PDE1, active compounds read low 1.01 | locus YGL253W, strain hxk2, active compounds read low 0.986 | locus YGR078C, strain PAC10, active compounds read low 1.01 | locus YGR135W, strain pre9, active compounds read low 0.985 | locus YGR229C, strain SMI1, active compounds read low 0.992 | locus YGR252W, strain gcn5, active compounds read low 0.921 | locus YHR013C, strain ard1, active compounds read low 0.938 | locus YHR027C, strain rpn1, active compounds read low 1.01 | locus YHR030C, strain SLT2, active compounds read low 1.01 | locus YHR079C, strain IRE1 (second series), active compounds read low 0.978 | locus YHR079C, strain IRE1, active compounds read low 1.03 | locus YHR094C, strain hxt1, active compounds read low 0.983 | locus YHR129C, strain ARP1, active compounds read low 0.999 | locus YHR142W, strain chs7, active compounds read low 0.989 | locus YHR200W, strain rpn10, active compounds read low 0.972 | locus YIL066C, strain RNR3, active compounds read low 1.01 | locus YIL073C, strain SPO22, active compounds read low 1.07 | locus YIL125W, strain kgd1, active compounds read low 0.984 | locus YIR030C, strain dcg1, active compounds read low 0.979 | locus YJL092W, strain hpr5, active compounds read low 0.987 | locus YJL095W, strain BCK1 (second series), active compounds read low 0.995 | locus YJL095W, strain BCK1, active compounds read low 1 and 1.02 | locus YJL115W, strain asf1, active compounds read low 0.996 | locus YJL129C, strain trk1, active compounds read low 0.996 | locus YJL134W, strain LCB3, active compounds read low 0.999 | locus YJL154C, strain vps35, active compounds read low 0.975 | locus YJL164C, strain tpk1, active compounds read low 0.993 | locus YJL166W, strain qcr8, active compounds read low 0.991 | locus YJL168C, strain set2, active compounds read low 0.979 | locus YJL187C, strain SWE1 (second series), active compounds read low 1.01 | locus YJR043C, strain POL32, active compounds read low 1.01 | locus YJR066W, strain TOR1, active compounds read low 0.97 | locus YJR075W, strain HOC1, active compounds read low 1.01
